From PubChem BioAssay
AMA1-RON2 inh – disrupts binding of P. falciparum AMA1 to RON2. Potency, µM (titrated, usually from 58.2 µM), for inactives: at the top dose activity change, negative = inhibition, actives largely listed as inhibitors. AlphaScreen AMA1-biotinylated RON2 peptide binding. AID 720542. actives 0.2% (n = 360,000);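 note: 0% = vehicle wells and -100% = peptide control; nearly all actives have a fitted effect of over 45% in size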
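AMA1 (3D7) with his tag at 25 nM final met compounds first, then biotinylated RON2 peptide at 25 nM; detection used donor plus acceptor beads, 10 µg/mL apiece, read by AlphaScreen after 30 min at room temperature.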
Vaccinia mCherry – inhibitors of vaccinia virus infection (mCherry reporter signal). Vaccinia virus mCherry reporter infection, fluorescence. actives 0.63% (n = 310,000). Potency, µM (series often up to 36.5 µM), inactives show at the highest dose activity change, negative = inhibition, usual class: inhibitors; calls by dose curve; tested in A549 cells; note: nearly all actives have a fitted effect of over 35% in size
VACV Venus inh – inhibitors of vaccinia virus (Venus reporter); Vaccinia virus Venus reporter expression, fluorescence; actives 0.46% (n = 330,000); Potency, µM (top dose mostly 36.5 µM), inactives show at the highest dose activity change, negative = inhibition, usual class: inhibitors; calls by dose curve; tested in A549 cells; note: nearly all actives have a fitted effect of over 30% in size
Pf growth 48h – P. falciparum growth inhibition at 48 hours (one generation); P. falciparum luciferase growth in erythrocytes, 48 h; Potency, µM (titrated, usually from 28.7 µM), without a hit: at the highest dose activity change, negative = inhibition, actives largely listed as inhibitors; actives 5.9% (n = 310,000); AID 504832
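Parasite viability was followed by luminescence of a genomically integrated firefly luciferase. Cultures held 0.1% parasitemia at 2% hematocrit (final), incubated under 5% CO2 at 37 C.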
Pf growth 96h – inhibits malaria parasite growth, 96 h; P. falciparum luciferase reporter growth, 96 h; Potency, µM (top dose mostly 28.7 µM), without a hit: at the top dose activity change, negative = inhibition, usual class: inhibitors; actives 6.9% (n = 320,000); AID 504834
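Two parasite generations (96 h, 37 C, 5% CO2) of compound exposure in infected erythrocytes (0.05% parasitemia, 2% hematocrit). Luciferase-reporter P. falciparum; decreased luminescence indicates inhibited growth, aimed at apicoplast-acting delayed death.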
* marks the source's active call; other numbers are inactive results; i = inactive; ? = inconclusive; / = no result shown; [ ] = remark or other dose. Sampled rows, rich in hits. Any-hit rate of the full collection: about 8.7%. Unless noted, calls come from the whole dose curve; as a rule, active = well fitted curve in the direction sought with a large enough effect; inconclusive = small, poorly fitted or top-dose-only effect, or another doubt; inactive = no such curve, though single readings can be large; an effect the other way counts as inactive or inconclusive. Unless noted, % is set by controls: 0 for no effect and ±100 for the full control effect; potency is the fitted concentration of half-maximal effect.

SMILES	AMA1-RON2 inh	Vaccinia mCherry	VACV Venus inh	Pf growth 48h	Pf growth 96h
CCOC(=O)C1CCN(C(=O)CCc2c(C)nc3ncnn3c2C)CC1	-17%	/	/	/	15µM*
COc1ccc(CNC(C)CCc2ccccc2)cc1 (configuration not stated)	9%	-14%	-22%	-36%	-27%
COC(=O)C1=C(c2ccc(F)cc2OCc2ccccc2)C[C@@H]2CC[C@H]1N2C(=O)NC1CCCCC1	-2%	-8%	?	?	15µM*
COc1ccc(CCNc2ncnc3[nH]ncc23)cc1OC	6%	-23%	-16%	3%	15µM*
CC(=O)COC(=O)c1cccc(N2C(=O)C3C4C=CC(C4)C3C2=O)c1 (configuration not stated)	7%	/	/	-7%	13µM*
COc1ccc(NC(=O)CCCN2C(=O)/C(=C\c3ccco3)SC2=S)cc1	-11%[11.6 µM]	?	-30%	8%	5.2µM*
CC1CCCN(S(=O)(=O)c2cc3c4c(c2)CC(=O)N4CCC3)C1 (configuration not stated)	/	-10%	-17%	/	/
Cc1nc2sccn2c(=O)c1S(=O)(=O)NCc1ccc(F)cc1	/	-6%	-1%	/	/
Cc1cc(C)cc(N(C)S(=O)(=O)c2nnc(NC(=O)COc3ccc(C)c(C)c3)s2)c1	/	-10%	0%	/	/
Cc1ccc(-c2nc(CS(=O)(=O)CC(=O)N3CCN(c4cccc(C)c4C)CC3)c(C)o2)cc1	/	-16%	-20%	/	/
CC1CN(CCOc2ccc(Cl)cc2Cl)CC(C)O1 (configuration not stated)	-7%	0%	-11%	6%	?
Cc1ncc2c(c1CNC(=O)c1ccc3c(c1)OCO3)CCN(C(=O)c1cnsn1)C2	/	-10%	-6%	/	/
O=S(=O)(c1ccccc1)N(CC(O)Cn1c2ccccc2c2ccccc21)c1ccccc1 (configuration not stated)	-5%	/	10µM*	?	2.3µM*
O=C(COc1ccccc1)Nc1ccccc1C(=O)OCc1cc(=O)n2nc(C3CC3)sc2n1	/	-12%	-11%	/	/
O=C(NCc1nnc2n1CCN(C(=O)c1cccc(Cl)c1)CC2)C1CC1	/	1%	2%	/	/
CCN(CC)c1ccccc1	8%	i	-1%	38%	35%
O=S(=O)(Nc1ccc(N=Nc2ccc(O)c3ccccc23)cc1)c1ccccc1	?	?	-27%	2.3µM*	5.2µM*
Cn1cnc([N+](=O)[O-])c1Sc1nc2ccccc2[nH]1	8%	?	-24%	?	?
CCC(C(=O)Nc1cc(F)ccc1F)n1nc(C)c2c(C)n(-c3ccc(C)cc3)nc2c1=O (configuration not stated)	-11%	-22%	-15%	?	8.3µM*
Oc1ccc(NCc2ccccc2OCc2ccccc2F)cc1	?	-2%	7%	10µM*	?
COC(=O)C1=CN(C(C)C)C=C(C(=O)OC)C1c1cc2c(cc1Br)OCO2	26%	/	/	?	3.7µM*
Cc1ccsc1/C=N/N=C/c1sccc1C	-9%	/	/	488%	8.3µM*
S=C(Nc1cccc(Cl)c1)NC1CC2CCCC(C1)N2C1CCCC1 (configuration not stated)	-5%	-1%	-20%	3.3µM*	?
c1ccc(C[n+]2ccccc2)cc1	8%	-5%	-20%	?	?
COCCn1c(-c2ccccc2Cl)nc2c(c(=O)c3ccccc3n2C)c1=O	15%	-15%	-4%	-19%	?
SMILES	AMA1-RON2 inh	Vaccinia mCherry	VACV Venus inh	Pf growth 48h	Pf growth 96h
Cc1onc(-c2ccccc2)c1C(=O)NC(=S)NNC(=O)c1cccnc1	68%	-14%	-2%	22%	?
CC1Nc2ncnc(N3CCN(c4ccccc4)CC3)c2N(Cc2ccc(Br)cc2)C1=O (configuration not stated)	-20%	7.1µM*	?	13µM*	?
CCn1cc(C(=O)NCCc2ccc(C)cc2)c(=O)c2cc(S(=O)(=O)N3CCc4ccccc4C3)ccc21	/	-18%	-8%	/	/
COC(=O)c1nn(-c2ccc3c(c2)OCO3)cc1O	-3%	/	/	127%	i
O=C(NCc1ccc(F)cc1)c1cc2c(s1)CS(=O)(=O)C2	-7%	/	/	2%	6.6µM*
CC1=C(C(=O)OCC(C)C)C(c2cc3c(cc2Br)OCO3)NC(=O)N1C (configuration not stated)	14%	/	-22%	10µM*	-23%
C[C@H]1CCCC(=O)CCC/C=C/c2cc(O)cc(O)c2C(=O)O1	-7%	-11%	-8%	/	13µM*
CCC1(CC)C(=N)N(C)C(=O)NC1=O	14%	-11%	-6%	15%	?
CCOC(=O)CN(C(=O)COc1nc(-c2ccccc2)cc(C)c1C#N)c1ccc(C)cc1	-12%	/	/	13µM*	5.9µM*
CC1CCN(C(=O)c2ccc3c(c2)N(Cc2ccccc2F)C(=O)c2ccccc2S3(=O)=O)CC1	/	6%	2%	/	/
